Results filed as inconclusive are left out. Activity calls are given as the source filed them. Unless noted, calls follow the shape of the dose curve; as a rule, active = well fitted curve in the direction sought with a large enough effect; inconclusive = small, poorly fitted or top-dose-only effect, or another doubt; inactive = no such curve, though single readings can be large; an effect the other way counts as inactive or inconclusive.
How the values were obtained:
[1] = molecular target: Lysosomal acid glucosylceramidase (Homo sapiens) (UniProt P04062); assay: Glucocerebrosidase-p2 (AID 348; in the data active = potency below about 10 µM; also: potency is read from the fitted curve at half-maximal effect); conditions: purified GBA, blue fluorogenic substrate, 40 min
Lysosomal acid glucosylceramidase (Homo sapiens), sequence (P04062 whole entry, looked up): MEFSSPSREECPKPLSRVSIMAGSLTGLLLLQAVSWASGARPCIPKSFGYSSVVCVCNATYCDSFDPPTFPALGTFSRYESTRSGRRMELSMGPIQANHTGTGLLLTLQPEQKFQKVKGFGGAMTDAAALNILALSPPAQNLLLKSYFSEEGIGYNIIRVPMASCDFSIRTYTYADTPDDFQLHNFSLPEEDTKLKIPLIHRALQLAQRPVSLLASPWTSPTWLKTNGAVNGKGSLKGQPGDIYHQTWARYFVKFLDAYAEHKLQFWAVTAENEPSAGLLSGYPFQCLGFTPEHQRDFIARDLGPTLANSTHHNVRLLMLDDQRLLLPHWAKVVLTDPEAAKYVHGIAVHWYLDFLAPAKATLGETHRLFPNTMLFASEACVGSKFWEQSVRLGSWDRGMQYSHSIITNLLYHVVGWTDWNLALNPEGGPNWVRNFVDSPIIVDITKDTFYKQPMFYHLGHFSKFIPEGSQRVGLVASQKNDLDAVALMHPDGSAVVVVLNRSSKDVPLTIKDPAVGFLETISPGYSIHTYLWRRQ
How it was run: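 Compounds titrated from 0.6 nM upwards against 0.2 nM enzyme in pH 5.9 citric acid/KH2PO4, taurocholate, tween-20; blue fluorogenic substrate 80 uM, 40 min room temperature, stopped and read Ex 365/Em 440 for AC50.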

[2] = AP1 Signaling Pathway (AID 357; active = well fitted curve in either direction with a large enough effect, not every such curve was filed as active;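 also: ME-180 reporter cells stimulated with EGF at its EC50 level; % is scaled to controls: 0 for no effect and ±100 for the full control effect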); conditions: ME-180 AP-1-bla reporter, EGF-induced, beta-lactamase ratio, 5 h; at 7.69 µM (top of the series) unless noted
How it was run: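 Beta-lactamase reporter under AP-1 response element, ME-180 background. Stimulus: EC50 EGF. Compound exposure 5 h, 37 °C. Detection: CCF4, 2.5 h RT, 460/530 nm. Values: AC50 from titration.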

[3] = molecular target: Cytochrome P450 1A2 (Homo sapiens) (UniProt P05177); assay: p450-cyp1a2 (AID 410; calls by dose curve; also: potency is read from the fitted curve at half-maximal effect;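 as to activity change, negative = inhibition: -100% = full effect of reference inhibitor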); conditions: recombinant CYP1A2, luciferin-ME demethylation, luminescence; series mostly up to 57 µM
Cytochrome P450 1A2 (Homo sapiens), sequence (P05177 whole entry, looked up): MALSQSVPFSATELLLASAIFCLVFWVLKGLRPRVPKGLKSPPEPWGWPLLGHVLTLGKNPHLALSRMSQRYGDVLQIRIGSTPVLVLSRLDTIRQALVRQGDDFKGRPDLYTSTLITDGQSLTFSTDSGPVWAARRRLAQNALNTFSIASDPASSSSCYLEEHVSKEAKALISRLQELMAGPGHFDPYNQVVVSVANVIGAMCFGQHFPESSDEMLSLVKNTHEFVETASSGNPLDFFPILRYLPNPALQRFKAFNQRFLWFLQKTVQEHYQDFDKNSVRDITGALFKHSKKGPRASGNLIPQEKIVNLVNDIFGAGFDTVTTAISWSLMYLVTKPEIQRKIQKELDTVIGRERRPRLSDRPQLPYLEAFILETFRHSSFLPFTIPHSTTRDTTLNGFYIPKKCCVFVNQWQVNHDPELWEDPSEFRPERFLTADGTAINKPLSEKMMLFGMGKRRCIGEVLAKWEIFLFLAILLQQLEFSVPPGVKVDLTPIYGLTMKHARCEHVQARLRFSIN
How it was run: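 20nM CYP1A2 with 100uM Luciferin-ME (at Km) in 100mM KPO4; compound preincubated 10 min, NADPH regeneration added, 60 min at room temperature. Luciferin quantified by luminescence after detection reagent; normalized to 57 uM furafylline.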

[4] = NFAT Signaling Pathway (AID 444; active = well fitted curve in either direction with a large enough effect, not every such curve was filed as active;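 also: carbachol stimulus at about its EC50 of 1 µM final; % is scaled to controls: 0 for no effect and ±100 for the full control effect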); conditions: Jurkat NFAT-bla M1, carbachol, beta-lactamase ratio, 5 h; at 7.69 µM (top of the series) unless noted
How it was run: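 Jurkat cells carrying an NFAT-driven β-lactamase reporter and co-transfected muscarinic M1 receptor were treated with compound plus carbachol (1 uM final, an EC50 level) for 5 h at 37 °C. CCF4 loading followed for 1 h at RT; 460/530 nm ratio gave %activity.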

[5] = Stat Signaling Pathway (AID 446; active = well fitted curve in either direction with a large enough effect, not every such curve was filed as active;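 also: ME-180 cervical cancer cells given 40 pM IL-6 alongside compound; SIE-controlled beta-lactamase reporter measured as 460/530 nm FRET emission ratio; % is scaled to controls: 0 for no effect and ±100 for the full control effect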); conditions: ME-180 SIE beta-lactamase reporter, IL-6 stimulated, 5 h; at 7.69 µM (top of the series) unless noted
How it was run: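 Screening format detects activators and inhibitors alike: ME-180 SIE-bla cells stimulated at 40 pM IL-6 for 5 hrs with compound, then dual-emission beta-lactamase read at 405 nm excitation.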

[6] = molecular target: Glucocorticoid receptor (Homo sapiens) (UniProt P04150); assay: GR-GFP Redistribution (AID 450;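 active = compounds whose dose series gives a full or clear partial fitted curve of increased nuclear translocation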; also: potency is read from the fitted curve at half-maximal effect); conditions: U2OS GR-GFP nuclear translocation, laser cytometry, 2 h
Glucocorticoid receptor (Homo sapiens), sequence (P04150 whole entry, looked up, the tested form may be a part): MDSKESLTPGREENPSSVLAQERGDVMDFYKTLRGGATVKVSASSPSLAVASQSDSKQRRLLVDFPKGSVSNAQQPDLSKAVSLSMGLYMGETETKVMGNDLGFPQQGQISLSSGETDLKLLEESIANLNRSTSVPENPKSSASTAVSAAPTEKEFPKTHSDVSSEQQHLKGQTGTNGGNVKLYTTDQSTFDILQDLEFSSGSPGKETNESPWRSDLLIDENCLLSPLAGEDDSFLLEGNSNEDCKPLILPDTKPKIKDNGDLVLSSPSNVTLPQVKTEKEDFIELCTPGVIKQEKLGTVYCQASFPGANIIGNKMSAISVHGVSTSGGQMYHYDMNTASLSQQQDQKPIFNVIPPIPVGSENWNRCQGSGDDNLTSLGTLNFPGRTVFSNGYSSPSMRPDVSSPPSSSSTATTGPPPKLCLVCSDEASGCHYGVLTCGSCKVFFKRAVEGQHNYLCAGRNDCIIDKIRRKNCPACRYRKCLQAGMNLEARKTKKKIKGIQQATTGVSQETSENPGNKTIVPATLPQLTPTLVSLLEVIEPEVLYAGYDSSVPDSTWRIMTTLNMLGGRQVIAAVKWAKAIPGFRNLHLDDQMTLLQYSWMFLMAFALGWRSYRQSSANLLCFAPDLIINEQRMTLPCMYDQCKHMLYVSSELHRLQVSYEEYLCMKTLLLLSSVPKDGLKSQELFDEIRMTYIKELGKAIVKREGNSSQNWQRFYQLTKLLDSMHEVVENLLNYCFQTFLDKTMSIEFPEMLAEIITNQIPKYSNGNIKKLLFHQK

[7] = molecular target: Glucocorticoid receptor (Homo sapiens) (UniProt P04150); assay: GR-EFC Redistribution (AID 451; calls by dose curve; also: potency is read from the fitted curve at half-maximal effect); conditions: CHO-K1 GR-EFC translocation, beta-gal luminescence, 2 h
How it was run: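 CHO-K1 cells stably expressing nuclear-localized β-gal enzyme acceptor and GR fused C-terminally to the enzyme donor fragment; ligand-driven nuclear translocation restores β-gal by complementation. Compounds titrated up to 46 uM final, 2 h at 37 °C; luminescence read.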

[8] = molecular target: Mitogen-activated protein kinase 10 (Mus musculus) (UniProt Q61831); assay: JNK3 AlphaScreen Assay (AID 530; active = well fitted curve in either direction with a large enough effect, not every such curve was filed as active;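 also: kinase came from lysate of stimulated human HepG2 cells; signal reports phosphorylation of biotinylated GST-cJun 1-79 at Ser73 with 10 µM ATP; % is scaled to controls: 0 for no effect and ±100 for the full control effect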); conditions: JNK3 lysate, c-Jun phosphorylation; series mostly up to 57.1 µM
How it was run: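 Inhibitors reduce antibody binding to phosphorylated biotin-cJun, lowering AlphaScreen luminescence. Lysates from HepG2 cells pre-activated by IL-1beta plus TNF-alpha supplied JNK3; compounds were titrated.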

[9] = molecular target: 3',5'-cyclic-AMP phosphodiesterase 4B (Homo sapiens) (UniProt Q07343); assay: qHTS Assay for Inhibitors of PDE-IV (AID 607; active = well fitted activation curve with a large enough effect in the main read-out, with a control signal flat, not every such curve was filed as active; also: % of control where 0% means no effect); conditions: HEK293 ACTOne CNG channel cells, membrane potential fluorescence; series mostly up to 22.9 µM
3',5'-cyclic-AMP phosphodiesterase 4B (Homo sapiens), sequence (Q07343 whole entry, looked up): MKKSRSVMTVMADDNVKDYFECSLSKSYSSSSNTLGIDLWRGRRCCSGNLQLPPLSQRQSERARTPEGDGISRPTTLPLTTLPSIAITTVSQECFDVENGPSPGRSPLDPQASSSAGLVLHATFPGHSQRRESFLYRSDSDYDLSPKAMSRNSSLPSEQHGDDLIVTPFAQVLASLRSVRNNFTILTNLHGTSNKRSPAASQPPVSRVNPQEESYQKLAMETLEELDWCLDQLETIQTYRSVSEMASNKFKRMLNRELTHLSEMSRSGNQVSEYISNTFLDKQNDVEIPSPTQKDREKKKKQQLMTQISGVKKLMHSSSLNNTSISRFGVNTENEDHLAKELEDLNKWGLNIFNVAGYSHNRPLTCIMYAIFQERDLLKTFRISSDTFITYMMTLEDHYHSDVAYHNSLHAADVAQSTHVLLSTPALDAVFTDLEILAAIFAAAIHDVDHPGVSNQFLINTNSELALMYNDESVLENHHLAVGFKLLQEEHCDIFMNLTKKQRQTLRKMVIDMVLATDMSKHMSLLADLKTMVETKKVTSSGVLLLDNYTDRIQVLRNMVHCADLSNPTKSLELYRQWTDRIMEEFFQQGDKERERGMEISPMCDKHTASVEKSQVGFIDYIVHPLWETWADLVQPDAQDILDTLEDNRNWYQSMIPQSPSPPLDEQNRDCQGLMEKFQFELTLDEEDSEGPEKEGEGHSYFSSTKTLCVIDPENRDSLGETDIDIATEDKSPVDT
How it was run: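 The readout is membrane depolarisation from a cAMP-sensing CNG channel, detected with a potential dye at ex 535/em 590. Cells were HEK293-derived (endogenous PDE-IV) at 1000 cells/well, titrated up to 22.9 uM final.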

[10] = molecular target: Cytochrome P450 3A4 (Homo sapiens) (UniProt P08684); assay: qHTS Assay for Activators of Cytochrome P450 3A4 (AID 885); conditions: recombinant CYP3A4, Luciferin-PPXE luminescence, 60 min; series mostly up to 57.1 µM; also: nearly all actives have a fitted effect of over 65% in size
Cytochrome P450 3A4 (Homo sapiens), sequence (P08684 whole entry, looked up): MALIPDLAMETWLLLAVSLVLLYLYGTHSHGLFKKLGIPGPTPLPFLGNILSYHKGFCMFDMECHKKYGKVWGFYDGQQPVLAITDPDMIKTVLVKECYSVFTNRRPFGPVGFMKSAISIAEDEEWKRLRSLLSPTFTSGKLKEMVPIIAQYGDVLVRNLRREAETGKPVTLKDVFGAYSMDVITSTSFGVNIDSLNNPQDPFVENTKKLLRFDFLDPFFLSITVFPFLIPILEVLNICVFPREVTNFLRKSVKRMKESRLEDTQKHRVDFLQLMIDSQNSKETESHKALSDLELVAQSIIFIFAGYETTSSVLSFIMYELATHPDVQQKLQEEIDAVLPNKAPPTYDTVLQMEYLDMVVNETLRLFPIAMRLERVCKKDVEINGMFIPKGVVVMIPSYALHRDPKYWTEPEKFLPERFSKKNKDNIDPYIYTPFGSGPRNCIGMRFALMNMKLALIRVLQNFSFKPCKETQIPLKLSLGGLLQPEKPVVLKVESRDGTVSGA
How it was run: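 Steps: enzyme/substrate mix dispensed; compound added, 10 min RT; NADPH regeneration solution added, 60 min RT; luciferin detection buffer stops reaction; 20 min later luminescence measured.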

[11] = molecular target: Cytochrome P450 2C19 (Homo sapiens) (UniProt P33261); assay: qHTS Assay for Inhibitors and Substrates of Cytochrome P450 2C19 (AID 899); conditions: recombinant CYP2C19, luciferin-H EGE luminescence; series mostly up to 57.1 µM; also: nearly all actives have a fitted effect of over 60% in size; also: potency is read from the fitted curve at half-maximal effect
Cytochrome P450 2C19 (Homo sapiens), sequence (P33261 whole entry, looked up): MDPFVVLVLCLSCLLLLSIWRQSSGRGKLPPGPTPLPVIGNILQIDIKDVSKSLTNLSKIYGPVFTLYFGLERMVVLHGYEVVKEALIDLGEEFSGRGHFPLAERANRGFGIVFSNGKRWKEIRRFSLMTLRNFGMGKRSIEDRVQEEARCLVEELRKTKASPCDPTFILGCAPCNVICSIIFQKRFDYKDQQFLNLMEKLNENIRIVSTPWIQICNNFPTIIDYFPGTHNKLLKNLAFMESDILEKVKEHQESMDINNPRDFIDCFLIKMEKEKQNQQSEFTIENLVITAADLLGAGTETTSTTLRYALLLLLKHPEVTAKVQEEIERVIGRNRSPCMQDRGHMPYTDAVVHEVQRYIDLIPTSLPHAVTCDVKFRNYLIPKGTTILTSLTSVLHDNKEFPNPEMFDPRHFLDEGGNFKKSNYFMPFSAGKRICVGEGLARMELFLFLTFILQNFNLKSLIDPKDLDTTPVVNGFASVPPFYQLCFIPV
How it was run: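 NADPH-dependent conversion of Luciferin-H EGE (10uM, at KM) by 5nM enzyme in 50mM KPO4, 60 min at 37C following 10 min compound preincubation. Stopped with luciferin detection buffer; luminescence read after 20 min.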

[12] = qHTS Assay for Lipid Storage Modulators (AID 1519; calls by dose curve); conditions: Drosophila S3 cells, BODIPY lipid droplet/cell ratio, laser cytometry, cells loaded with oleic acid; for activity change, negative = inhibition: at 57.5 µM (top of the series)
How it was run: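 Cells seeded at 5,000 per well were treated with compounds over a concentration series and loaded with oleic acid (400 uM, as added). Lipid droplet fluorescence (488 nm excitation, 500-530 nm channel) was read by laser-scanning cytometry and normalized to 20 uM Triacsin C.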

[13] = molecular target: Dual specificity protein kinase CLK4 (Homo sapiens) (UniProt Q9HAZ1); assay: qHTS Assay for Inhibitors of CDC-like Kinase 4 (ADP-Glo Assay) (AID 1771); conditions: recombinant CLK4, ADP-Glo luminescence; series mostly up to 80 µM; also: nearly all actives have a fitted effect of over 70% in size; also: potency is read from the fitted curve at half-maximal effect
Dual specificity protein kinase CLK4 (Homo sapiens), sequence (Q9HAZ1 whole entry, looked up): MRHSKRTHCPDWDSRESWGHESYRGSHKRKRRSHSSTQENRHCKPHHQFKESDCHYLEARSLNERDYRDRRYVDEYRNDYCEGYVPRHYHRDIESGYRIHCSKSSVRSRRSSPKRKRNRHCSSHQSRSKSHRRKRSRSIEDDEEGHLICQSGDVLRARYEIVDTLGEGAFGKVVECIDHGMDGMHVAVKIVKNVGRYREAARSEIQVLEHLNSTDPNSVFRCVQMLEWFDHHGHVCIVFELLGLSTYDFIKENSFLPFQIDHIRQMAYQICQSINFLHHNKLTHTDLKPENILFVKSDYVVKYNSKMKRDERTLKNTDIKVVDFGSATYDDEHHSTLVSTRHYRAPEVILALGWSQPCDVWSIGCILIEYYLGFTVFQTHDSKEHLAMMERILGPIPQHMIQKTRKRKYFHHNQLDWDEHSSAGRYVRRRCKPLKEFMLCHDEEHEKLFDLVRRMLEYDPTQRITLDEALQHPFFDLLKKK
How it was run: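 25 nM Clk4 with 100 uM RS repeat peptide and 1 uM ATP (final) in buffer with 2 mM MgCl2, 0.5 mM EGTA, 2.5 mM DTT, 0.01% Triton X-100; 1 h at room temperature; ADP-Glo luminescence for ADP formed.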

[14] = molecular target: Dual specificity protein kinase CLK4 (Homo sapiens) (UniProt Q9HAZ1); assay: qHTS Assay for Inhibitors of CDC-like Kinase 4 (ADP-FP Assay) (AID 1795); conditions: Transcreener ADP fluorescence polarization; series mostly up to 50 µM; also: nearly all actives have a fitted effect of over 60% in size; also: potency is read from the fitted curve at half-maximal effect
How it was run: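 Kinase activity was followed as ADP output, converted from fluorescence polarization with a calibration curve. Reactions ran one hour at low ATP (1 uM) with RS peptide substrate.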

[15] = molecular target: Ubiquitin carboxyl-terminal hydrolase 1 (Homo sapiens) (UniProt O94782); assay: Inhibitors of USP1/UAF1: Pilot qHTS (AID 504865); conditions: purified USP1/UAF1, Ub-rhodamine cleavage fluorescence; series mostly up to 54.9 µM;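 also: rhodamine fluorescence freed from ubiquitin-rhodamine substrate followed over time; top concentration of the series differs between compounds; % is scaled to controls: 0 for no effect and ±100 for the full control effect; nearly all actives have a fitted effect of over 35% in size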
Ubiquitin carboxyl-terminal hydrolase 1 (Homo sapiens), sequence (O94782 whole entry, looked up): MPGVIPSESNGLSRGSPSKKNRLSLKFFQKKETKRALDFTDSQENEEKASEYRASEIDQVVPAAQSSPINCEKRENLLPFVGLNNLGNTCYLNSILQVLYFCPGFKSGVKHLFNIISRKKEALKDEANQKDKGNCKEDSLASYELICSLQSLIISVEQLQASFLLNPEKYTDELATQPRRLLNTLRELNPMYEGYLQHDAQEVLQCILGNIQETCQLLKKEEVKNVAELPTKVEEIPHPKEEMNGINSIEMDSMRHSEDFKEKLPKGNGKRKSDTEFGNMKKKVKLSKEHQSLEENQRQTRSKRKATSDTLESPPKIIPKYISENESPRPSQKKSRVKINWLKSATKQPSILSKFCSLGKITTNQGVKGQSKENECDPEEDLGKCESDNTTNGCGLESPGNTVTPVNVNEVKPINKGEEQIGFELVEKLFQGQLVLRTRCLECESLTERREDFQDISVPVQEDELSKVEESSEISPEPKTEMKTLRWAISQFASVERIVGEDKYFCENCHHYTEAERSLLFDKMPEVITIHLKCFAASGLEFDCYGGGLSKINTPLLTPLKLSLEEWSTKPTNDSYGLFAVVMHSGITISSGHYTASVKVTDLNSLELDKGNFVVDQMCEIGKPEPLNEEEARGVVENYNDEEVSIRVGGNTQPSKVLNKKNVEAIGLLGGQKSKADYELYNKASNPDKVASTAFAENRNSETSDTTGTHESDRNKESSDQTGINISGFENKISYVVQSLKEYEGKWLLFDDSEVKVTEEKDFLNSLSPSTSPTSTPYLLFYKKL
How it was run: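 Enzyme-free wells gave the negative control, while test wells held 1nM USP1/UAF1 preincubated with compound for 15 min at room temperature. Ub-Rho at 150nM final started the reaction, and fluorescence at 480/540 nm was recorded kinetically.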

[16] = molecular target: Dual specificity protein kinase CLK4 (Homo sapiens) (UniProt Q9HAZ1); assay: qHTS Assay for Inhibitors of CDC-like Kinase 4 (Kinase-Glo Assay) (AID 1770); conditions: recombinant Clk4, Kinase-Glo ATP depletion luminescence; series mostly up to 66.7 µM; also: potency is read from the fitted curve at half-maximal effect; nearly all actives have a fitted effect of over 65% in size
How it was run: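 Clk4 25 nM, RS peptide 100 uM, ATP 1 uM, pH 7.5 Tris, 10 mM MgCl2, 2.5 mM DTT; 4.5 h RT; ATP depletion read by Kinase-Glo luminescence.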

[17] = molecular target: Cytochrome P450 3A4 (Homo sapiens) (UniProt P08684); assay: qHTS Assay for Inhibitors and Substrates of Cytochrome P450 3A4 (AID 884); conditions: recombinant CYP3A4, Luciferin-PPXE luminescence; series mostly up to 57.1 µM; also: potency is read from the fitted curve at half-maximal effect; nearly all actives have a fitted effect of over 50% in size
How it was run: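 20 nM human CYP3A4 with 25 uM Luciferin-PPXE (at KM) in 200 mM KPO4, preincubated 10 min with compound; NADPH regeneration started a 60 min RT reaction. Luciferin detected by luminescence, normalized to 57 uM ketoconazole as full inhibition.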

[18] = measured here: cell count channel max response
[19] = measured here: lipid channel max response

Cc1noc(C)c1-c1cncnc1N1CCN(C)CC1
15.1%: max response [12, 18]
inactive: Potency [1] > 11.4 µM | activity change, negative = inhibition [2] 1.14% | Potency [3] | activity change, negative = inhibition [4] -0.298% | activity, negative = inhibition [5] 24.7% | Potency [6] > 46 µM | Potency [7] > 46 µM | Potency [8] | Potency [9] | Potency [10] | Potency [11] | activity change, negative = inhibition [12] -1.64% | Potency [13] | Potency [14] | Potency [15]
9.71%: max response [12, 19]

COCCn1c(=O)c(C)nc2cnc(Nc3cccc(OC)c3)nc21
-14.8%: max response [12, 18]
active: Potency [3] 1 µM | Potency [16] 15.8 µM | Potency [13] 25.1 µM
-22.1%: max response [12, 19]
inactive: Potency [1] > 11.4 µM | activity change, negative = inhibition [2] 7.44% | activity change, negative = inhibition [4] 5.07% | activity, negative = inhibition [5] -7.83% | Potency [6] > 9.22 µM | Potency [7] > 46 µM | Potency [8] | Potency [10] | activity change, negative = inhibition [12] -6.39% | Potency [15]

COCCn1c(=O)c(CCc2ccccc2)nc2cnc(Oc3ccc(OC)cc3)nc21
inactive: Potency [1] > 11.4 µM | activity change, negative = inhibition [2] -14.8% | activity change, negative = inhibition [4] 2.36% | activity, negative = inhibition [5] -17% | Potency [6] > 9.22 µM | Potency [7] > 46 µM | Potency [8] | Potency [9] | Potency [10] | activity change, negative = inhibition [12] -2.61% | Potency [13] | Potency [14] | Potency [15]
2.19%: max response [12, 19]
active: Potency [3] 15.8 µM
5.1%: max response [12, 18]

COc1ccccc1-c1ccc2ncnc(NCCN3CCOCC3)c2c1
-4.88%: max response [12, 18]
active: Potency [3] 15.8 µM | Potency [17] 7.94 µM | Potency [16] 14.1 µM | Potency [13] 17.8 µM
inactive: activity change, negative = inhibition [4] 5.89% | activity, negative = inhibition [5] -7.65% | Potency [7] > 46 µM | Potency [8] | Potency [9] | Potency [10] | activity change, negative = inhibition [12] -9.29% | Potency [15]
-15.2%: max response [12, 19]

COc1ccc(CNc2ncnc3ccc(-c4ccoc4)cc23)c(OC)c1
6.18%: max response [12, 19]
inactive: activity change, negative = inhibition [4] 4.83% | activity, negative = inhibition [5] -19.6% | Potency [6] > 46 µM | Potency [7] > 46 µM | Potency [8] | activity change, negative = inhibition [12] -9.76% | Potency [15]
19.6%: max response [12, 18]
active: Potency [3] 1.58 µM | Potency [17] 3.16 µM | Potency [11] 7.94 µM | Potency [16] 0.708 µM | Potency [13] 1 µM | Potency [14] 0.282 µM

Cc1ccccc1-c1ccc2ncnc(N3CCN(C)CC3)c2c1
-2.94%: max response [12, 19]
inactive: Potency [1] > 11.4 µM | activity change, negative = inhibition [2] 25.8% | activity change, negative = inhibition [4] -10.1% | activity, negative = inhibition [5] -2.42% | Potency [6] > 46 µM | Potency [7] > 46 µM | Potency [8] | Potency [10] | activity change, negative = inhibition [12] -2.02% | Potency [14]
10.5%: max response [12, 18]
active: Potency [3] 3.16 µM | Potency [17] 3.98 µM | Potency [13] 31.6 µM
